# Test results as given in PubChem BioAssay.
# Activity calls are given as the source filed them. Unless noted, no rule for the calls is given here.
# How the values were obtained:
# [1] = compound effects on lung adenocarcinoma cell viability – A549, calcein-AM fluorescence, 48 h, basal, profiling panel (AID 1162); settings: higher = more signal; also: test concentration not given here
# [2] = compound effects on differentiated 3T3-L1 adipocyte viability – cell-based, 3T3-L1 adipocytes, calcein-AM fluorescence, 48 h, basal, profiling panel (AID 1163); settings: 3T3-L1 adipocytes viability, higher = more signal; also: test concentration not given here
# [3] = compound effects on hepatocellular carcinoma cell viability – HepG2, calcein-AM fluorescence, 48 h, basal, profiling panel (AID 1164); settings: higher = more signal; also: test concentration not given here
# [4] = compound effects on multiple myeloma cell viability – MM1S, calcein-AM fluorescence, 48 h, basal, profiling panel (AID 1165); settings: higher = more signal;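 also: viability of MM1S multiple myeloma cells under basal unstimulated conditions; test concentration not given here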
# [5] = calcein-AM signal in unstimulated myeloma cells – cell-based, calcein-AM fluorescence, 48 h, PK04 Diversity Set, profiling panel (AID 1166); settings: RPMI8226 myeloma viability, higher = more signal;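 also: cells grown under basal conditions without added stimulus; test concentration not given here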
# [6] = JC-1 mitochondrial signal, unstimulated HepG2 cells – cell-based, JC-1 fluorescence, 24 h, 100 nL compound, profiling panel (AID 1167); settings: HepG2 mitochondrial potential, higher = more signal; also: test concentration not given here
# [7] = JC-1 mitochondrial signal, unstimulated adipocytes – cell-based, JC-1 fluorescence, 3T3-L1 adipocytes, 24 h, 100 nL compound, profiling panel (AID 1168); settings: JC-1 mitochondrial fluorescence, higher = more signal, called active from +8 up or from −8 down; also: test concentration not given here
# [8] = JC-1 mitochondrial signal, unstimulated myeloma cells – cell-based, JC-1 fluorescence, RPMI8226, 24 h, 100 nL compound, profiling panel (AID 1169); settings: JC-1 mitochondrial potential fluorescence, higher = more signal; also: test concentration not given here
# [9] = JC-1 mitochondrial signal, unstimulated MM1S myeloma – cell-based, JC-1 fluorescence, 24 h, 100 nL compound, profiling panel (AID 1170); settings: MM1S mitochondrial potential, higher = more signal; also: test concentration not given here
# [10] = resazurin metabolic signal in A549 cells – cell-based, resazurin fluorescence, 24 h, PK04 Diversity Set, profiling panel (AID 1171); settings: A549 viability, higher = more signal, called active from +8 up or from −8 down; also: test concentration not given here
# [11] = resazurin metabolic signal in HepG2 cells – cell-based, resazurin fluorescence, 24 h, PK04 Diversity Set, profiling panel (AID 1172); settings: HepG2 viability, higher = more signal; also: test concentration not given here
# [12] = budding yeast growth changes without added modifier – OD600, strain BY4716, 24 h, basal condition, primary screen (AID 1173); settings: S. cerevisiae BY4716 growth, OD600, 24 h; higher = more signal, called active from +8 up or from −8 down
# [13] = viability profiling in MM1S myeloma cells – cell-based, resazurin fluorescence, basal, 24 h, PK04 Diversity Set, profiling panel (AID 1174); settings: higher = more signal, called active from +8 up or from −8 down; also: test concentration not given here
# [14] = target: Dihydroorotate dehydrogenase (quinone), mitochondrial (Plasmodium falciparum (isolate 3D7)) (UniProt Q08210); assay: inhibition of P. falciparum DHODH – biochemical, C-terminal His tag, absorbance 600 nm, primary screen (AID 1175); settings: PfDHODH enzyme, DCIP absorbance 600 nm; higher = more signal, called active from +8 up or from −8 down;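 also: recombinant parasite enzyme with a five histidine tag at its C terminus; test concentration not given here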
# Chain of Dihydroorotate dehydrogenase (quinone), mitochondrial (Plasmodium falciparum (isolate 3D7)) (Q08210 whole entry, looked up): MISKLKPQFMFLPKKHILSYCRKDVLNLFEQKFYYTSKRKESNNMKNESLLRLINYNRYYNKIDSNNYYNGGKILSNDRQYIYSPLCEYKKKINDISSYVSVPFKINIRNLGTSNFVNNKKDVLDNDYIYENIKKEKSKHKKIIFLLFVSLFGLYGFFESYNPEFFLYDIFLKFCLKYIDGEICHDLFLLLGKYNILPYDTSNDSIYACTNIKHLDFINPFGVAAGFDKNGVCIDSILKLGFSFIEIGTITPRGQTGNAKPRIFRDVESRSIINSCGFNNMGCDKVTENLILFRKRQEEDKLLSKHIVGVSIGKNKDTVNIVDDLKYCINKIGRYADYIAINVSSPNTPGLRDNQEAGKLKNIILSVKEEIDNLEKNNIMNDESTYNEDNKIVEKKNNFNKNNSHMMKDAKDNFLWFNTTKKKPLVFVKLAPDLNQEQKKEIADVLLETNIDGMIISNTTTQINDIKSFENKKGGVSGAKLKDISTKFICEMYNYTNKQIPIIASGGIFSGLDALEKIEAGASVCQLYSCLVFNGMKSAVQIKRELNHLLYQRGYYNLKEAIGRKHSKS
# [15] = inhibition of PAO1 biofilm formation – strain PAO1, LB-PBS medium, absorbance 600 nm, primary screen (AID 1176); also: test concentration not given here; settings: P. aeruginosa PAO1 growth/biofilm, A600, 12 h; higher = more signal
# [16] = growth modulation of vineyard yeast isolate – strain RM11-1a, OD600, basal, 24 h, primary screen (AID 1177);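 also: cultures grown under basal conditions with no added stressor; test concentration not given here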; settings: S. cerevisiae RM11-1a growth, OD600, 24 h; higher = more signal, called active from +8 up or from −8 down
# [17] = growth of efflux-deficient E. coli DRC39 – strain DRC39, OD650, 24 h, E. coli filamentation inducers, primary screen (AID 1178);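 also: growth measured as culture turbidity by optical density at 650 nm; test concentration not given here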; settings: E. coli DRC39 acrAB, higher = more signal, called active from +8 up or from −8 down
# [18] = growth of efflux-deficient E. coli DRC39 – strain DRC39, OD650, 48 h, E. coli filamentation inducers, primary screen (AID 1179);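 also: screen aims at cell division blockers that make cells filament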; settings: E. coli DRC39 delta-acrAB growth, higher = more signal, called active from +8 up or from −8 down
# [19] = viability profiling in RPMI8226 myeloma cells – cell-based, resazurin fluorescence, basal, 24 h, PK04 Diversity Set, profiling panel (AID 1180); settings: higher = more signal;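 also: RPMI8826 multiple myeloma cell line at 5000 cells per well; test concentration not given here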
# [20] = target: E3 ubiquitin-protein ligase XIAP (Homo sapiens) (UniProt P98170); assay: small molecules binding XIAP protein – biophysical, small-molecule microarray, fluorescence 635 nm, primary screen (AID 1181); settings: higher = more signal;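 also: score merges 667 nm emission and signal to noise over triplicate slides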
# Chain of E3 ubiquitin-protein ligase XIAP (Homo sapiens) (P98170 whole entry, looked up): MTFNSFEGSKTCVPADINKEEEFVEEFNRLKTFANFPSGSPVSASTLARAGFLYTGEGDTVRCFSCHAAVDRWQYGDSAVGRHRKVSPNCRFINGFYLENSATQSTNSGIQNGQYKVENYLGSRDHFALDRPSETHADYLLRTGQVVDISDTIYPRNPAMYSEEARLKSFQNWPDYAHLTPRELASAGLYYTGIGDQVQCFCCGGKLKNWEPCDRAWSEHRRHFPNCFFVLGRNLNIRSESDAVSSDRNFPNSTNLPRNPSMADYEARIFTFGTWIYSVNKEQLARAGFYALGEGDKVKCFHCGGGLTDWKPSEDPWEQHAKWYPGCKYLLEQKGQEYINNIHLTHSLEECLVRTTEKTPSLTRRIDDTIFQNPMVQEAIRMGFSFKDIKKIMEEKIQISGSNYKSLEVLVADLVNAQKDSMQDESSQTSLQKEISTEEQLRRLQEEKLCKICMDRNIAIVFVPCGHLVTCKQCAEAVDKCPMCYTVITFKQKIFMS
Structure (SMILES),z-score [1],z-score [2],z-score [3],z-score [4],z-score [5],z-score [6],z-score [7],z-score [8],z-score [9],z-score [10],z-score [11],z-score [12],z-score [13],composite z-score [14],z-score [15],z-score [16],z-score [17],z-score [18],z-score [19],composite z-score [20]
CCCCCCc1nc(CCCc2cc3c(c(CCCCCC)n2)[Si](C(C)C)(C(C)C)OC3)cc2c1[Si](C(C)C)(C(C)C)OC2,-2.42,1.78,-1.47,-3.28,-4.35,0.535,0.705 (inactive),-1.1,-0.553,1.75 (inactive),-0.0097,-0.528 (inactive),0.129 (inactive),-2.32 (inactive),0.374 (inactive),0.539 (inactive),-0.214 (inactive),-0.728 (inactive),-0.655,-0.0829
CC(C)CNC(=O)[C@@]1(c2ccc([N+](=O)[O-])cc2)CC(=O)N(CC23CC4CC(CC(C4)C2)C3)[C@@H]1c1ccc(CO)cc1I,-0.394,0.604,-3.4,-3.83,-4.32,1.47,-0.744 (inactive),-0.948,-0.674,-2.77 (inactive),-2.55,0.431 (inactive),-2.77 (inactive),0.989 (inactive),1.9 (inactive),1.69 (inactive),-0.507 (inactive),-0.91 (inactive),-3.94,-0.144
O=C(OCCF)C1=CCC(c2cccc(Cl)c2)O1 (stereo not given),0.558,-0.0426,0.303,1.17,0.669,0.89,1.15 (inactive),-1.07,-0.157,-0.61 (inactive),-0.185,-2.59 (inactive),0.0509 (inactive),-1.71 (inactive),-0.212 (inactive),-1.56 (inactive),-0.18 (inactive),0.443 (inactive),0.122,0.0176
O=C1O[C@@H](c2ccccc2)[C@@H](c2ccccc2)N2[C@@H](c3ccc(OCCO)cc3)[C@]3(C(=O)Nc4ccccc43)[C@@H](C(=O)Nc3nc4ccccc4s3)[C@H]12,-0.328,-0.343,0.27,-0.829,-1.17,-3.31,2.07 (inactive),-1.05,-1.86,-1.4 (inactive),-0.489,0.0135 (inactive),-1.52 (inactive),-0.308 (inactive),3.18 (inactive),1.97 (inactive),-0.595 (inactive),0.29 (inactive),-1.55,0.148
COCCOC(=O)N1C(=O)[C@@]2(c3cc(C#CCC(C(=O)OC)C(=O)OC)ccc31)[C@H](c1ccc(O)cc1)N1[C@H](c3ccccc3)[C@H](c3ccccc3)OC(=O)[C@H]1[C@@H]2C(N)=O,-0.78,0.618,-0.568,-2.89,-3.48,-1.63,-0.791 (inactive),-0.799,0.0557,-0.195 (inactive),-0.2,-0.235 (inactive),-0.0347 (inactive),-0.181 (inactive),1.28 (inactive),0.332 (inactive),-0.319 (inactive),-0.586 (inactive),-0.777,0.098
COc1ccc([Si](C)(C)[C@@H]2[C@@H](CC(=O)N3CCC[C@H]3CO)O[C@]3(C(=O)N(C)c4c(Br)cc(C)cc43)[C@H]2C)cc1,0.49,0.406,1.03,-0.929,-1.04,1.02,0.0349 (inactive),-0.489,-0.0745,0.206 (inactive),0.27,-1.62 (inactive),0.62 (inactive),-1.88 (inactive),0.331 (inactive),-1 (inactive),0.233 (inactive),0.0205 (inactive),-0.128,0.287
CC(=O)NCCCC[C@@H]1NC(=O)[C@@H]2C[C@H](C(=O)NCCCCCCNC(=O)CS)[C@H](c3ccc(O)cc3)N2C1=O,-0.503,-0.683,0.366,0.0337,-0.66,-0.638,-0.744 (inactive),-0.0931,-0.795,-0.363 (inactive),0.107,-0.688 (inactive),-0.568 (inactive),-0.344 (inactive),-0.434 (inactive),0.208 (inactive),-0.356 (inactive),-0.214 (inactive),-0.763,-0.0773
COCCOC(=O)N1C(=O)[C@@]2(c3cc(C#CCC(C(=O)OC)C(=O)OC)ccc31)[C@H](C(=O)N1CCN(c3ncccn3)CC1)[C@H]1C(=O)O[C@H](c3ccccc3)[C@H](c3ccccc3)N1[C@@H]2c1ccc(OCCO)cc1,1.68,1.02,0.674,0.65,1.21,-0.656,1.86 (inactive),-0.303,-1.16,0.665 (inactive),1.36,0.539 (inactive),0.724 (inactive),-0.432 (inactive),3.48 (inactive),1.84 (inactive),0.272 (inactive),0.106 (inactive),1.32,0.0838
O=C1O[C@@H](c2ccccc2)[C@@H](c2ccccc2)N2[C@@H](c3ccccc3OCCO)[C@]3(C(=O)Nc4ccc(C#CC5(O)CCCCCC5)cc43)[C@@H](C(=O)Nc3nc4ccccc4s3)[C@H]12,-1.49,0.601,-3,-3.22,-4.17,-2.67,2.71 (inactive),-0.863,-1.41,-1.34 (inactive),-0.592,0.193 (inactive),-3.35 (inactive),0.18 (inactive),2.5 (inactive),1.86 (inactive),-0.994 (inactive),-1.19 (inactive),-4.98,0.0077
